Measurements: the supplement of paper PMC3334620
The full ranking holds about 33,000 sequences; the median of “E-score (-0.5 to 0.5)” is about -0.054, and the highest 2% start at about 0.39. The sample as a whole holds a higher share of the highest values than the screen did.

Each sequence was assayed against Ylr278c (UniProt Q05854) (assay: PBM E-score (8-mer binding enrichment) (E-score (-0.5 to 0.5)); higher = stronger / more preferred TF binding). Conditions: protein concentration: 200 nM; construct: GST-DNA-binding domain.
Protocol: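 Universal 'all 10-mer' protein binding microarrays (Agilent AMADID 015681) probed with GST-tagged S. cerevisiae TFs (full-length or DBD) made by in vitro transcription/translation (PURExpress), about 100-200 nM. Bound TF was detected with fluorescent anti-GST. Each ungapped 8-mer (which stands for itself and its reverse complement) is scored by the PBM enrichment score (E-score), a modified Wilcoxon-Mann-Whitney statistic from -0.5 to +0.5, computed with the Universal PBM Analysis Suite. Scale: above 0.35 generally sequence-specific binding.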

Chain of UniProt Q05854 (Q05854 whole entry, the tested form may be a part): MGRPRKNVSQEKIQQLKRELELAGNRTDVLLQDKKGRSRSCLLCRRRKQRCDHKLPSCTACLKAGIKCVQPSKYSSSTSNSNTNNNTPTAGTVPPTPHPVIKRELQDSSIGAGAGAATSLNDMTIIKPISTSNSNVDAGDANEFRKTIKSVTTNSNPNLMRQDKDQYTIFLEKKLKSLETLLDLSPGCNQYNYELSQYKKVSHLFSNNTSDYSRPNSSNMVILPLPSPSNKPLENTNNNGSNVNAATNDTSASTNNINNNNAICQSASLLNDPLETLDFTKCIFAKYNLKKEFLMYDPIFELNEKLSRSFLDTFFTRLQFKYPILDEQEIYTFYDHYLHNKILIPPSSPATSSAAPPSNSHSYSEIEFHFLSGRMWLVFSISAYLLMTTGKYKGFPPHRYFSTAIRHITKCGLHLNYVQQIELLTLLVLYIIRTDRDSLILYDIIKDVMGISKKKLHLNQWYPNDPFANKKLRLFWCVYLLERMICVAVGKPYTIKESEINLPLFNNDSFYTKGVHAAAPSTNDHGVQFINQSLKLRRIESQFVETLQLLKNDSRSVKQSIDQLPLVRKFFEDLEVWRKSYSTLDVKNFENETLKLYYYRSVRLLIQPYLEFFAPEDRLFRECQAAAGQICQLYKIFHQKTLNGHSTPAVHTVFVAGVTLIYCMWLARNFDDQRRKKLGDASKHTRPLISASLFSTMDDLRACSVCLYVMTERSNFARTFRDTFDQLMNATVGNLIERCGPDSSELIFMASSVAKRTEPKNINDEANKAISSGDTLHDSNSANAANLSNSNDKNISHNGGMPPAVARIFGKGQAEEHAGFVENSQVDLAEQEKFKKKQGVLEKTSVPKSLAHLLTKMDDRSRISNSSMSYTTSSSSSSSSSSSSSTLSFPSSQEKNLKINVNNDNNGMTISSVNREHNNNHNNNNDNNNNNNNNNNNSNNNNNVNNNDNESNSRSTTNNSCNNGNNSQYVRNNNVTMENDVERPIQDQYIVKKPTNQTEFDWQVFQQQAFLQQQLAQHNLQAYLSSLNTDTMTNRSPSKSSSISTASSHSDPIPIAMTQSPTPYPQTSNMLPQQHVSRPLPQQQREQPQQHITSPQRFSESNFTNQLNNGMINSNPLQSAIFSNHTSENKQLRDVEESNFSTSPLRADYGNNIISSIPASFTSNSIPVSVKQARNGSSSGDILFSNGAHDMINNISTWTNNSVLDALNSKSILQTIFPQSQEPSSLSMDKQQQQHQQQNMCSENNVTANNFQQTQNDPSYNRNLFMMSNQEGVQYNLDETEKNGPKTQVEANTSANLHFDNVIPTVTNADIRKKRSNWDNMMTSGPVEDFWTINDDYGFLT

Sequence	PBM E-score
CAGGGGGC	-0.125
CATTTCCC	0.161
GGGAACAA	0.0828
ATAGAGAG	-0.283
CGGGCGTA	0.178
GGGCATTA	-0.0729
ATTTGTCA	-0.182
AGGGTGCC	-0.211
AAAGCAGC	-0.0496
GCGCATAA	-0.0332
ATACGGAG	0.425
TAGCATAA	-0.111
ATATCGGA	0.391
CAAAGGTC	-0.224
AGGCTGCA	-0.242
GCCCCGAA	0.301
GGTAGAAA	-0.0702
ACGGGGGA	0.0207
CCTTAGAG	-0.172
GCGGACAA	0.398
CACCCCGA	0.29
GTTCTAGA	0.0109
AGGAGGTA	-0.0558
AATTCCGC	0.456
CGAGAAAA	-0.0264

Sequence	PBM E-score
AAGTTCAA	0.118
CGCGTCCA	0.0142
CAGAGAAG	-0.15
TCCGGCAA	0.431
TCTCTACA	-0.211
ATCCGGAC	0.424
CTCAGGAG	-0.171
GGGAGCTA	-0.0279
TAACAACA	-0.124
GCCAGAGC	-0.222
CGGATTAG	0.299
CAAGTCCG	0.455
CCGATCGG	0.43
CGATCGGA	0.44
CCGCGCGG	0.433
ACCAGGGC	-0.178
ACACCACT	-0.0175
CAATTCCA	-0.0617
AATTTGAG	-0.15
AACCTCCT	-0.122
CGTTCGCC	0.145
ACGCTCCC	0.0269
ACGCCGCT	0.224
ATTCAAGG	-0.282
CATGTTGA	-0.0612

Sequence	PBM E-score
ACCCCCGC	0.266
CGACACTA	0.102
AGCATAGG	-0.11
GAACAGAA	-0.0459
CACCGTGC	-0.0579
ACCCCGGA	0.445
ACGGAAGA	0.169
AAATCCAG	-0.0486
AGACGGAG	0.392
AGGAATTA	0.0107
CTCCGAAG	0.479
AGGCGGAA	0.304
GCTCCGGA	0.464
CCCCGCAG	0.302
CGCCGGAG	0.459
CAGTCCAA	-0.218
AGGGCGGA	0.385
CAGCTCCG	0.426
ACGCGAAC	-0.00887
ACCGGCCT	0.179
GTCAACTA	-0.084
GGAGAATA	0.189
TCTTATCA	0.0183
CAGGAAAA	0.00343
ATATTCCG	0.43

Sequence	PBM E-score
CAACTAAA	-0.0258
AGGAGCAA	-0.0147
CTTCCGAC	0.273
CCGGACCG	0.426
AAACCCCC	-0.0651
CATCACAG	-0.108
ATTTAAAA	0.114
GACTCCAC	-0.0152
AGGAGCTA	-0.144
AAGTCCGG	0.481
ATCCGGTG	0.408
ATGCTGCA	-0.178
ACTCGGAC	0.383
AGAAAGAT	-0.103
AACCCCGT	0.381
AGTCCGAA	0.425
AACCGGCC	0.275
ACTCCAGC	-0.122
AAAGAAGA	-0.0104
GAGGCCGA	0.217
CGGAACAC	0.353
CAACTTAG	0.0176
AGACCGGA	0.335
GGAAGTAC	0.253
ACACGGAG	0.419

Sequence	PBM E-score
ACATTGGG	-0.122
AAGCCGGC	0.372
ACTTCAAC	-0.0372
CATGCCGG	0.368
CTGTCGGC	0.35
CGCCGGCA	0.39
AATATCGG	0.395
AGGCTCCA	-0.133
GGGATTTA	0.287
GAGCGGCA	0.207
AGGTCAAA	-0.237
GACTGCTA	-0.277
ACCAGGAT	-0.0342
TAAGGGCA	-0.144
CGACTCCG	0.406
CAAATCCG	0.381
CATCGGTA	0.261
GGGGGCCA	-0.0264
TCACTCCA	-0.0238
GAAGCTAC	-0.144
CGTGAGTC	-0.141
ACAGGCCG	0.156
GCTTCTAC	-0.123
CTTCGGGC	0.0457
GCCTCCAC	-0.044

Sequence	PBM E-score
AAACTGCC	-0.0969
CCGGAATA	0.434
ACTCTTCA	-0.191
CGGACGAA	0.332
CGGAACAA	0.427
GGCCGATA	0.3
ATAAGACC	0.0726
ATCCGATC	0.37
CGGAATTC	0.464
AAGGAGTA	-0.0326
ACCCGGAA	0.394
ACCGGATC	0.354
ATCCGCCG	0.401
GAGTCGGA	0.387
CGACTGAC	-0.171
GTACTGGA	-0.156
AACAAGCA	0.0514
AGTCCGTC	0.381
CGACGGAA	0.339
CTCAGCCA	-0.0917
ACGCAAAG	-0.0959
AAGTCCAG	-0.0689
CGACTTAG	-0.168
GGCGCATA	0.0769
CCGGAAGA	0.421

Sequence	PBM E-score
AGCTCCAC	-0.0221
GAATCGGC	0.33
TGGTTCAA	-0.118
GACTTGAC	-0.059
CTTCGGTA	0.0846
CGATTCCA	0.056
ATAAGTAA	0.0323
GCCAGAGA	-0.194
GACTCCTA	-0.191
CCTCCAGC	-0.37
ATCCAAGG	0.0179
ATCCTCCA	-0.301
ACCGGCCA	0.169
CTGCGGAC	0.221
AGCCGGGC	0.167
AAGAGAGT	-0.0766
CGTCCGGC	0.407
GGCGCACA	0.145
GGAGCAGA	0.109
GCCACCAA	-0.0527
TGGAATAA	-0.0106
CACTCCCA	-0.106
GGGCAACA	0.0452
CACCGGTG	0.306
